We go through seven compounds from PubChem BioAssay.

Each structure is given as a SMILES string. Activity calls are given as the source filed them.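 How the source made its calls, unless noted: active means compounds giving at least 50% inhibition in the cell-based MKP-3 phosphatase rescue imaging test; inactive means the rest.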

Experiment [1] in a line: inhibitors of TNFa-induced NFkB p65 translocation, primary screen, imaging, HUVEC, MLSMR starter and 10KST1 sets (AID 438;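 active means inhibition above 20% together with a positive visual image hit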;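 further: compound added about 3h40 before a 20 min TNFalpha stimulation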;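 on inhibition: signal is the nuclear over cytoplasmic p65 intensity ratio per well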). Conditions: HUVEC TNFa-induced p65 nuclear translocation; cell count: measured here: nuclei count (cytotoxicity indicator), at 2.08 µM; inhibition: at 2 µM, stronger effect = higher value, 0% TNFa-plus-vehicle, 100% no-TNFa wells.
Experiment [2] is described as follows: inhibitors of mutant huntingtin aggregation, primary screen, imaging, exon1htt(103Q)mCFP cells, high-content imaging (AID 483;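 active means visual image review flags a hit and inhibition of aggregation exceeds 20%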;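 further: compound exposure lasted 3 days before fixation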;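 on nuclei count: percent of the per-plate median nuclei count of sample wells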). As to conditions: exon1htt(103Q)mCFP cell line, aggregate imaging, at 2 µM; inhibition of aggregation: stronger effect = higher value; nuclei count: measured here: cell count, toxicity.
Experiment [3] can be described thus: inhibitors of E-selectin induction by TNFa, primary screen, imaging, HUVEC, immunofluorescence, MLSMR starter and 10KST1 sets (AID 487;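 active means visually confirmed hit in the image check and inhibition above 20%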;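 on inhibition: signal is fraction of cell area covered by stained E-selectin grains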;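 on nuclei count: 100% = median nuclei count of all wells on the same plate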). Conditions: HUVEC TNFalpha-induced E-selectin immunofluorescence imaging, at 2 µM; inhibition: stronger effect = higher value; nuclei count: measured here: cell number, toxicity.
Experiment [4] in a line: DUSP6 inhibitors restoring Erk phosphorylation by chemical complementation, primary imaging in DUSP6-transfected HeLa (AID 609).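 On inhibition: phospho-Erk level distribution per well compared with pooled transfected vehicle control wells.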 As to conditions: HeLa MKP-3 transfected, phospho-Erk imaging KS statistic, at 10 µM, cells stimulated with TPA for 15 min.
In experiment [5] the target is Dual specificity protein phosphatase 6 (Homo sapiens) (UniProt Q16828). Described as above. As to conditions: HeLa MKP-3 transfected, phospho-Erk imaging KS statistic; at 10 µM; stronger effect = higher value; cells stimulated with TPA for 15 min.
Dual specificity protein phosphatase 6 (Homo sapiens), sequence (Q16828 whole entry, looked up): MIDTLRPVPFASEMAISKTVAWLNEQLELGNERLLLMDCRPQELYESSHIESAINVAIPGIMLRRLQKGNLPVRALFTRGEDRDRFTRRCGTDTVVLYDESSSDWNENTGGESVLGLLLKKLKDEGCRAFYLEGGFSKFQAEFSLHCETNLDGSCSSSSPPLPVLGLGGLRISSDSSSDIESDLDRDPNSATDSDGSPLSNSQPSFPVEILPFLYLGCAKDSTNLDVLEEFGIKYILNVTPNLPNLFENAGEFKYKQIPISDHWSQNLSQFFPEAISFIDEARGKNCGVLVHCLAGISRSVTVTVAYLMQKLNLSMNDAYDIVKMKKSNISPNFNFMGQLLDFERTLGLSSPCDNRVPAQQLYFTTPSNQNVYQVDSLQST
Experiment [6] concerns the target Voltage-gated potassium channel subunit beta-2 (Rattus norvegicus) (UniProt P62483). Nature of the experiment: KvBeta enzyme negative modulators, primary screen, biochemical, NADPH fluorescence (AID 622;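 active means fluorescence slope higher than the sample average by over 3 SD, cut at about -0.22 in these data, passing the limit was not always enough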;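 further: slope of raw intensity against log time taken from 70 to 1610 s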). Conditions: recombinant KvBeta, 4-cyanobenzaldehyde reduction, at 10 µM, stronger effect = higher value.
Experiment [7] has the same target. Nature of the experiment: KvBeta positive modulators, primary screen, biochemical, NADPH fluorescence (AID 623;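 active means NADPH fluorescence slope more negative than the mean of all samples by about 3 SD, 99.7% confidence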;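 further: fluorescence intensity change per second fitted from 20 to 320 s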). As to conditions: Recombinant KvBeta, NADPH fluorescence decrease slope, 10 min; at 10 µM; stronger effect = lower value.
Experiment [8] has as its target Alpha-2C adrenergic receptor (Homo sapiens) (UniProt P18825). Briefly: modulators of alpha2C/GIRK thallium flux, primary screen, cell-based, HEK293 alpha2C/GIRK1/2 (AID 624;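 active means fluorescence slope after compound addition differing from the mean of all screened samples at 99.7% confidence, in either direction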;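 further: slope of fluorescence ratio to pre-addition baseline per second over 15 to 24 s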). As to conditions: thallium flux BTC fluorescence, at 10 µM, actives lie on both sides.
Experiment [9] deals with Muscarinic acetylcholine receptor M4 (Homo sapiens) (UniProt P08173). Nature of the experiment: compounds altering M4/GIRK thallium flux, either direction, primary screen, M4 allosteric agonist project, cell-based, HEK293 M4/GIRK, BTC-AM (AID 625;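 active means fluorescence slope after compound addition differing from the mean of all tested samples at 99.7% confidence, mostly higher but some lower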;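 further: thallium influx through GIRK channels coupled to M4 in HEK293 cells with BTC-AM dye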). Conditions: at 10 µM, actives lie on both sides.
Muscarinic acetylcholine receptor M4 (Homo sapiens), sequence (P08173 whole entry, looked up): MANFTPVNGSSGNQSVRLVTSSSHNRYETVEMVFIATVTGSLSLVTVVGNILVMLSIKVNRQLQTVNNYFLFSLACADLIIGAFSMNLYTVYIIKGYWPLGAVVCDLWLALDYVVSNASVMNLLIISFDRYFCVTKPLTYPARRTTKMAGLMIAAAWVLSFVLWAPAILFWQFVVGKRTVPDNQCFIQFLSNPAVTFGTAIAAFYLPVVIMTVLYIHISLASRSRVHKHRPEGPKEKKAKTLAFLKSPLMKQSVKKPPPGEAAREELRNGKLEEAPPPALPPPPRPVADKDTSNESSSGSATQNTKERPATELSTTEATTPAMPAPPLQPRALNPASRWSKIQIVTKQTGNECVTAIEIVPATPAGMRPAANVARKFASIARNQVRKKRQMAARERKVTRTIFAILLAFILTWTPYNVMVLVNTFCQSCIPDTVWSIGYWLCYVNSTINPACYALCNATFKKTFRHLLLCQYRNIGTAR
The nature of experiment [10]: inhibitors of larval lipid processing in zebrafish, primary screen, whole organism, PED6 fluorescence, gall bladder and intestine (AID 686;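 active means a full or partial loss of lipid-probe fluorescence in the fish gall bladder, intestine or both, judged by eye; inactive means no fluorescence loss, or compound toxic to the fish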;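 further: larvae 5 to 7 days old with five fish per well; signal comes from phospholipase A2 cleavage of quenched PED6 carried via bile; overnight exposure to compound and PED6 before scoring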). Conditions: Zebrafish larvae PED6 lipid processing, fluorescence scoring; screened at 20 µM (by protocol).
Experiment [11] is described as follows: inhibitors of Chlamydomonas gravitaxis, primary screen, whole organism, Chlamydomonas reinhardtii, WT vs cilia-less mutant, absorbance, 96-well (AID 463189;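 active means inhibition at or above 50% relative to wild type and mutant plate controls; inactive means inhibition below 50%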;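 further: 0% = wild type cc124 cells in DMSO and 100% = ciliumless bld1 mutant cells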). Conditions: OD600 absorbance, 2 days, at 10 µM, stronger effect = higher value.
A short description of experiment [12]: inhibitors of Sendai virus-induced IRF3 signaling, primary screen, TLR/RLR signaling modifier project, cell-based, Sendai virus stimulus, luciferase, 10K MLSCN set (AID 602276;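 active means inhibition at or above 50% at 10 µM; inactive means inhibition below 50%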;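 further: firefly luciferase from ISG56 promoter only with Renilla not read in this screen; 0% = Sendai virus plus DMSO and 100% = medium plus DMSO without virus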). Conditions: HEK293 RL24 IRF3 luciferase reporter, at 10 µM, stronger effect = higher value. On the technique in general: Reporter assays use an easily measured gene product as a stand-in for the process of interest.

Experiment [13] is described as follows: inhibitors of poly I:C-induced TLR3 signaling, primary screen, cell-based, poly I:C stimulus, luciferase, 10K MLSCN set (AID 602277;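 active means inhibition of the reporter signal at or above 50%; inactive means inhibition below 50%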). As to conditions: HEK293-TLR3 RL24 IRF3 luciferase reporter, at 10 µM, stronger effect = higher value.
Where [14] appears, read: measured here: cell density z-score.
Setting [15] is: measured here: nuclear c-Myc green intensity z-score.
[16] abbreviates: measured here: nuclear pErk red intensity z-score, stronger effect = higher value.

Voltage-gated potassium channel subunit beta-2 (Rattus norvegicus), sequence (P62483 whole entry, looked up): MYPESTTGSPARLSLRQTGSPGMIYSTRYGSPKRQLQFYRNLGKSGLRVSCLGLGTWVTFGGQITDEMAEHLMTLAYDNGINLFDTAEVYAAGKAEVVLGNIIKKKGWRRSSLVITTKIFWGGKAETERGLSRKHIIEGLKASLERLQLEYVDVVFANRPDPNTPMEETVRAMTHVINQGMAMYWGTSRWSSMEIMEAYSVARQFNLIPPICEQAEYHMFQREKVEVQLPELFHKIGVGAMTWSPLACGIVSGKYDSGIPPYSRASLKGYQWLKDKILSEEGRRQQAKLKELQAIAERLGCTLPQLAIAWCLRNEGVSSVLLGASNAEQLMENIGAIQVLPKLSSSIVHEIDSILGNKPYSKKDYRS
Alpha-2C adrenergic receptor (Homo sapiens), sequence (P18825 whole entry, looked up): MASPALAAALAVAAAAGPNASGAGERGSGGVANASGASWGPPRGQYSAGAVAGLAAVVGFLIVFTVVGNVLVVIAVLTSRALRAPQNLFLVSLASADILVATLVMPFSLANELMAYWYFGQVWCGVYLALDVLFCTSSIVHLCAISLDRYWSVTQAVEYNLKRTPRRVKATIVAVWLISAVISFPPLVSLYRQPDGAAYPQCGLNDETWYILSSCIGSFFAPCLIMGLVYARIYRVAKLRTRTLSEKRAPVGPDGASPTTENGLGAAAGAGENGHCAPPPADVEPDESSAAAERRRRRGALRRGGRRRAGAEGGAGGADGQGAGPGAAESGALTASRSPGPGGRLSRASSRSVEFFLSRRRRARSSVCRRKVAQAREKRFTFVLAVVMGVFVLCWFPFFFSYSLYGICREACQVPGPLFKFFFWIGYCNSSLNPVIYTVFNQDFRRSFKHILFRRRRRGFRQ

Take `Cc1cc(NCC2CCCO2)n2c(nc3ccccc32)c1C#N` (stereo unspecified): the cell count in experiment [1] worked out at 481. The inhibition in experiment [1] is -3.7% (inactive); in experiment [3], -9.7% (inactive); in experiment [5], 1.48% (inactive); in experiment [11], -17.8% (inactive); in experiment [12], 16.8% (inactive); in experiment [13], 15.3% (inactive). Further, in experiment [2], the inhibition of aggregation was 16.3% (inactive). The nuclei count in experiment [2] came out at 95.7%; in experiment [3], 113%. Moreover, the z-score in experiment [4] (setting [14]) was -1.71; in [4] (setting [15]), 1; in [4] (setting [16]), 0.144. Also, the values for the fluorescence slope in experiment [6] and in experiment [9] were -0.356 (inactive) and 0.00588 (inactive), respectively. Moreover, the NADPH fluorescence slope in [7] was -1.1e-05 (inactive). Besides, in experiment [8], the slope was 0.00569 (inactive). Further, the compound was called inactive in experiment [10].

Regarding `CCCCOc1ccc(C(=O)Nc2ccc(N3CCN(C(C)=O)CC3)cc2)cc1`, the cell count in experiment [1] stood at 490. The inhibition in experiment [1] is -7.3% (inactive); in experiment [3], -28.4% (inactive); in experiment [5], 5.95% (inactive); in [11] it was 3.64% (inactive); in experiment [12], 6.98% (inactive); in experiment [13], 2.99% (inactive). In [2], the inhibition of aggregation was 0.5% (inactive). Moreover, the figures for the nuclei count in experiment [2] and in [3] were 104% and 141%, respectively. Besides, the results for the z-score in experiment [4] (setting [14]), in experiment [4] (setting [15]) and in experiment [4] (setting [16]) were 1.4, -2.16 and 0.274, respectively. The fluorescence slope is -0.265 (inactive) in experiment [6] and 0.00551 (inactive) in experiment [9]. Moreover, the NADPH fluorescence slope in experiment [7] is 1.1e-05 (inactive). Further, in experiment [8], the slope is 0.00636 (inactive). Further, the outcome in experiment [10] was inactive.

Turning to `CCCc1nc(N2CCOCC2)c(C#N)c2c1CCCC2`, the cell count in experiment [1] is 496. Moreover, the inhibition in experiment [1] is -5.5% (inactive); in experiment [3], -58.9% (inactive); in [5], 5.35% (inactive); in [11], -4.21% (inactive); in [12] it was 19.9% (inactive); in experiment [13] it was 22.6% (inactive). Besides, the inhibition of aggregation in [2] was -8.4% (inactive). Moreover, the nuclei count stood at 89.6% in experiment [2] and 128% in experiment [3]. Further, the z-score in experiment [4] (setting [14]) is -0.193; in [4] (setting [15]) it was 0.212; in [4] (setting [16]) it was -0.0343. In addition, the fluorescence slope was -0.436 (inactive) in experiment [6] and 0.00443 (inactive) in experiment [9]. The NADPH fluorescence slope in [7] was -0.000102 (inactive). For the same compound, in experiment [8], the slope is 0.00439 (inactive). In addition, the outcome in experiment [10] was inactive.

Turning to `N#Cc1c(N2CCOCC2)nc(N2CCCCC2)c2c1CCN(C1CCCCC1)C2`, in experiment [1], the cell count amounted to 486. Moreover, the inhibition was -5.3% (inactive) in [1]; -130% (inactive) in [3]; -13.3% (inactive) in experiment [5]; 2.06% (inactive) in [11]; -1.64% (inactive) in experiment [12]; 99% (active) in experiment [13]. Moreover, the inhibition of aggregation in [2] is 6.4% (inactive). Besides, the nuclei count in [2] came to 102%; in [3] it was 119%. The z-score was -0.146 in experiment [4] (setting [14]), 1.29 in [4] (setting [15]) and 0.496 in experiment [4] (setting [16]). Further, the fluorescence slope in experiment [6] was -0.442 (inactive); in experiment [9], 0.00444 (inactive). The NADPH fluorescence slope in experiment [7] is -0.000108 (inactive). In addition, in experiment [8], the slope is 0.00466 (inactive). Besides, the result in experiment [10] was inactive.

On to `COc1ccc(N2CCN(c3nc4c(c(=O)[nH]c(=O)n4C)n3CCCc3ccccc3)CC2)cc1`, for which the cell count in [1] was 636. Further, the inhibition is 6.6% (inactive) in experiment [1]; -69.3% (inactive) in experiment [3]; 14.7% (inactive) in [5]; 1.13% (inactive) in experiment [11]; 12.8% (inactive) in experiment [12]; 18.8% (inactive) in experiment [13]. The inhibition of aggregation in [2] is 2.8% (inactive). For the same compound, the nuclei count came out at 100% in [2] and 112% in experiment [3]. Besides, the z-score in [4] (setting [14]) is 0.546; in [4] (setting [15]), -1.43; in experiment [4] (setting [16]) it was 0.632. The fluorescence slope in experiment [6] was -0.429 (inactive); in experiment [9] it was 0.0059 (inactive). Moreover, the NADPH fluorescence slope in experiment [7] is -3.7e-05 (inactive). In addition, the slope in [8] is 0.0083 (inactive). Further, in experiment [10], the call was inactive.

For `Cc1c(C=NCCOCc2ccccc2)cnn1C`, the cell count in [1] stood at 579. For the same compound, the inhibition in [1] was 0.8% (inactive); in experiment [3], -159% (inactive); in experiment [5], -1.98% (inactive); in experiment [11], -6.27% (inactive); in experiment [12], 11.7% (inactive); in [13] it was 12.3% (inactive). Further, the inhibition of aggregation in [2] is -5.6% (inactive). Also, the figures for the nuclei count in experiment [2] and in [3] were 102% and 116%, respectively. The z-score in experiment [4] (setting [14]) was 0.444; in experiment [4] (setting [15]), 0.191; in [4] (setting [16]) it was 0.325. For the same compound, the fluorescence slope in experiment [6] was -0.369 (inactive); in experiment [9], 0.00645 (inactive). The NADPH fluorescence slope in experiment [7] is -3e-05 (inactive). For the same compound, the slope in experiment [8] was 0.00503 (inactive). Besides, the call in [10] was inactive.

Consider `C=CCn1c(SCC(=O)c2ccccc2)nnc1-c1ccc2c(c1)OCO2`, for which the cell count in experiment [1] worked out at 728. The inhibition is -2.4% (inactive) in [1]; -60.6% (inactive) in experiment [3]; -13.3% (inactive) in [5]; -7.63% (inactive) in experiment [11]; -8.67% (inactive) in [12]; -3.99% (inactive) in experiment [13]. Moreover, the inhibition of aggregation in experiment [2] is -1% (inactive). Further, the nuclei count turned out to be 92.4% in [2] and 117% in experiment [3]. Moreover, the z-score in experiment [4] (setting [14]) worked out at 0.143; in experiment [4] (setting [15]), 0.0826; in experiment [4] (setting [16]), 1.39. Further, the fluorescence slope is -0.528 (inactive) in experiment [6] and 0.00674 (inactive) in experiment [9]. Besides, in experiment [7], the NADPH fluorescence slope is -3.6e-05 (inactive). Moreover, in experiment [8], the slope was 0.00455 (inactive). In addition, in [10], the compound was called inactive.

One may read the inhibition as the change of the read-out against control, counted positive when it falls.
